Laboratory results: PubChem BioAssay AID1159580 (chemical genetic matrix, 2015)
Among all 5,500 compounds or so, about 2,000 (36%) were called active. Another 18% or so got no clear call; they are omitted. Rule as the data show it: active = normalized growth mostly below about 0.91 (no sharp cut-off); inconclusive = no clear call, values can overlap the other calls; inactive = mostly above about 0.92. The list shows a part of the results.

Assay: chemical genetic growth profiling, strain panel (AID 1159580);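 also: tested at 20 µM; growth read once vehicle control cultures reached saturation at 30 °C; 1 = growth at the plate median or of vehicle wells; lower values mean less growth of the strain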
Details: growth OD

Measured: normalized growth

CC(C)(C)NCC(O)COc1cccc2c1C[C@H](O)[C@H](O)C2 (stereo not given in full)
inactive: S. cerevisiae deletion strains, locus YJR075W, strain HOC1, active compounds read low 1 | S. cerevisiae deletion strains, locus YKL009W, strain mrt4, active compounds read low 0.972 | S. cerevisiae deletion strains, locus YKL068W, active compounds read low 0.986 | S. cerevisiae deletion strains, locus YKL085W, strain MDH1 (second series), active compounds read low 0.99 | S. cerevisiae deletion strains, locus YKL085W, strain MDH1, active compounds read low 0.99 | S. cerevisiae deletion strains, locus YKL160W, strain elf1, active compounds read low 1.01 | S. cerevisiae deletion strains, locus YKL190W, strain CNB1, active compounds read low 0.993 | S. cerevisiae deletion strains, locus YKR001C, strain vps1, active compounds read low 1 | S. cerevisiae deletion strains, locus YKR026C, strain gcn3, active compounds read low 1.01 | S. cerevisiae deletion strains, locus YKR091W, strain srl3, active compounds read low 0.993 | S. cerevisiae deletion strains, locus YLL001W, strain dnm1, active compounds read low 1.01 | S. cerevisiae deletion strains, locus YLL026W, active compounds read low 1.01 | S. cerevisiae deletion strains, locus YLL041C, strain sdh2, active compounds read low 1 | S. cerevisiae deletion strains, locus YLR027C, strain aat2, active compounds read low 1 | S. cerevisiae deletion strains, locus YLR039C, strain RIC1, active compounds read low 0.973 | S. cerevisiae deletion strains, locus YLR058C, strain SHM2, active compounds read low 0.997 | S. cerevisiae deletion strains, locus YLR102C, strain apc9, active compounds read low 0.992 | S. cerevisiae deletion strains, locus YLR113W, strain HOG1, active compounds read low 1.05 | S. cerevisiae deletion strains, locus YLR221C, strain rsa3, active compounds read low 1 | S. cerevisiae deletion strains, locus YLR258W, strain gsy2, active compounds read low 0.998 | S. cerevisiae deletion strains, locus YLR262C, strain YPT6 (second series), active compounds read low 1.01 | S. cerevisiae deletion strains, locus YLR262C, strain YPT6, active compounds read low 0.928 | S. cerevisiae deletion strains, locus YLR268W, strain sec22, active compounds read low 0.994 | S. cerevisiae deletion strains, locus YLR320W, strain mms22, active compounds read low 1.02 | S. cerevisiae deletion strains, locus YLR330W, strain CHS5, active compounds read low 0.986 | S. cerevisiae deletion strains, locus YLR342W, strain FKS1 (second series), active compounds read low 0.993 | S. cerevisiae deletion strains, locus YLR342W, strain FKS1, active compounds read low 1.01 | S. cerevisiae deletion strains, locus YLR357W, strain rsc2, active compounds read low 1.01 | S. cerevisiae deletion strains, locus YLR370C, strain arc18, active compounds read low 1.02 | S. cerevisiae deletion strains, locus YLR371W, strain rom2, active compounds read low 0.994 | S. cerevisiae deletion strains, locus YLR384C, strain iki3, active compounds read low 1.02 | S. cerevisiae deletion strains, locus YLR418C, strain cdc73, active compounds read low 0.946 | S. cerevisiae deletion strains, locus YML016C, strain PPZ1, active compounds read low 1 | S. cerevisiae deletion strains, locus YML032C, strain rad52, active compounds read low 0.999 | S. cerevisiae deletion strains, locus YML120C, strain ndi1, active compounds read low 1.01 | S. cerevisiae deletion strains, locus YML124C, strain tub3, active compounds read low 0.995 | S. cerevisiae deletion strains, locus YMR058W, strain fet3, active compounds read low 1.01 | S. cerevisiae deletion strains, locus YMR078C, strain ctf18, active compounds read low 0.982 | S. cerevisiae deletion strains, locus YMR125W, strain sto1, active compounds read low 1.01 | S. cerevisiae deletion strains, locus YMR129W, active compounds read low 1.01 | S. cerevisiae deletion strains, locus YMR205C, strain PFK2, active compounds read low 1.02 | S. cerevisiae deletion strains, locus YMR223W, strain ubp8, active compounds read low 0.964 | S. cerevisiae deletion strains, locus YMR231W, strain pep5, active compounds read low 0.998 | S. cerevisiae deletion strains, locus YMR263W, strain SAP30, active compounds read low 1.02 | S. cerevisiae deletion strains, locus YMR307W, strain GAS1, active compounds read low 0.959 | S. cerevisiae deletion strains, locus YNL067W, strain RPL9B, active compounds read low 1.02 | S. cerevisiae deletion strains, locus YNL071W, strain lat1, active compounds read low 0.999 | S. cerevisiae deletion strains, locus YNL128W, strain TEP1, active compounds read low 0.988 | S. cerevisiae deletion strains, locus YNL183C, strain NPR1, active compounds read low 1 | S. cerevisiae deletion strains, locus YNL209W, strain ssb2, active compounds read low 0.994 | S. cerevisiae deletion strains, locus YNL233W, strain BNI4, active compounds read low 1.04 | S. cerevisiae deletion strains, locus YNL248C, strain rpa49, active compounds read low 1.01 | S. cerevisiae deletion strains, locus YNL250W, strain rad50, active compounds read low 0.972 | S. cerevisiae deletion strains, locus YNL271C, strain bni1, active compounds read low 0.988 | S. cerevisiae deletion strains, locus YNL298W, strain CLA4, active compounds read low 0.983 | S. cerevisiae deletion strains, locus YNL307C, strain MCK1, active compounds read low 0.986 | S. cerevisiae deletion strains, locus YNL322C, strain KRE1 (second series), active compounds read low 1.01 | S. cerevisiae deletion strains, locus YNL322C, strain KRE1, active compounds read low 0.992 | S. cerevisiae deletion strains, locus YNR049C, strain mso1, active compounds read low 1.01 | S. cerevisiae deletion strains, locus YNR052C, strain pop2, active compounds read low 0.989 | S. cerevisiae deletion strains, locus YOL006C, strain TOP1, active compounds read low 1.05 | S. cerevisiae deletion strains, locus YOL012C, strain htz1 1.13 | S. cerevisiae deletion strains, locus YOL147C, strain pex11, active compounds read low 0.992 | S. cerevisiae deletion strains, locus YOR001W, strain rrp6, active compounds read low 1 | S. cerevisiae deletion strains, locus YOR061W, strain CKA2, active compounds read low 1 | S. cerevisiae deletion strains, locus YOR069W, strain VPS5, active compounds read low 0.999 | S. cerevisiae deletion strains, locus YOR070C, strain gyp1, active compounds read low 1 | S. cerevisiae deletion strains, locus YOR080W, strain dia2, active compounds read low 1.01 | S. cerevisiae deletion strains, locus YOR083W, strain WHI5, active compounds read low 1 | S. cerevisiae deletion strains, locus YOR106W, strain vam3, active compounds read low 1.02 | S. cerevisiae deletion strains, locus YOR136W, strain idh2, active compounds read low 0.994 | S. cerevisiae deletion strains, locus YOR144C, strain elg1, active compounds read low 0.999 | S. cerevisiae deletion strains, locus YOR184W, strain ser1, active compounds read low 0.974 | S. cerevisiae deletion strains, locus YOR231W, strain MKK1, active compounds read low 1.06 | S. cerevisiae deletion strains, locus YOR265W, strain rbl2, active compounds read low 1.01 | S. cerevisiae deletion strains, locus YOR270C, strain vph1, active compounds read low 1.01 | S. cerevisiae deletion strains, locus YOR290C, strain snf2, active compounds read low 1.01 | S. cerevisiae deletion strains, locus YOR316C, strain cot1, active compounds read low 0.985 | S. cerevisiae deletion strains, locus YPL051W, strain arl3, active compounds read low 1 | S. cerevisiae deletion strains, locus YPL078C, strain atp4, active compounds read low 1 | S. cerevisiae deletion strains, locus YPL106C, strain sse1, active compounds read low 1.01 | S. cerevisiae deletion strains, locus YPL240C, strain hsp82, active compounds read low 0.997 | S. cerevisiae deletion strains, locus YPL241C, strain CIN2, active compounds read low 0.987 | S. cerevisiae deletion strains, locus YPL256C, strain CLN2, active compounds read low 1.02 | S. cerevisiae deletion strains, locus YPR119W, strain clb2, active compounds read low 0.996 | S. cerevisiae deletion strains, locus YPR141C, strain kar3, active compounds read low 0.994 | S. cerevisiae deletion strains, locus YPR163C, strain tif3, active compounds read low 0.991 | S. cerevisiae deletion strains, locus YPR167C, strain met16, active compounds read low 0.987 | S. cerevisiae deletion strains, strain wtn01, active compounds read low 0.983 | S. cerevisiae strains, strain wild type, active compounds read low 0.998
